# G9a inh: inhibitors of human histone lysine methyltransferase G9a; G9a H3K9 monomethylation, AlphaScreen, 2 h; AID 504332; Q96KQ7; hit rate 8.8% among 350,000; Potency, µM (titrated, usually from 102 µM), inactives show at the top dose activity, negative = inhibition, most hits filed as inhibitors; note: % is set by controls: 0 for no effect and ±100 for the full control effect; nearly all actives have a fitted effect of over 75% in size
#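 Methyltransferase reactions run at room temperature for 2 h (20 nM enzyme, 500 nM biotin-H3K9 peptide, 20 uM SAM) after a 15 min compound preincubation; product detected by AlphaScreen beads and anti-H3K9me1 antibody.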
# JMJD2A Tudor inh: inhibitors of human JMJD2A Tudor domain; AID 504339; hit rate 4.4% among 390,000; Potency, µM (series often up to 114 µM), for inactives: top-dose activity change, negative = inhibition, hits mostly inhibitors; AlphaScreen JMJD2A-Tudor / H3K4me3 peptide binding; O75164; note: % is set by controls: 0 for no effect and ±100 for the full control effect; nearly all actives have a fitted effect of over 50% in size
# HP1b binding inh: inhibitors of HP1-beta chromodomain binding to methylated histone tails; P83916; AlphaScreen HP1-beta / biotin-H3K9me3 peptide binding; Potency, µM (highest dose often 114 µM), without a hit: at the highest dose activity change, negative = inhibition, hits mostly inhibitors; hit rate 0.56% among 390,000; AID 540317; note: nearly all actives have a fitted effect of over 70% in size
#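 HP1-beta protein (50 nM final) preincubated 30 min at room temperature with biotinylated H3(1-18)K9me3 peptide (50 nM) in PBS pH 7.4, 0.01% Tween-20, then compound added for 30 min. AlphaScreen streptavidin donor/nickel chelate acceptor beads (10 ug/mL final), 30 min dark, luminescence read.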
# L3MBTL1 inh: L3MBTL1 (human) inhibition; AlphaScreen L3MBTL1–H3K9me1 peptide binding; Potency, µM (highest dose often 57.1 µM), for the others: at the top dose activity, negative = inhibition, actives largely listed as inhibitors; hit rate 0.66% among 230,000; note: % is set by controls: 0 for no effect and ±100 for the full control effect; nearly all actives have a fitted effect of over 60% in size
#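 AlphaScreen assay: L3MBTL1 (50 nM final) was preincubated 30 min at room temperature with biotinylated H3(1-15)K9me1 peptide (75 nM final), then 30 min with library compounds; streptavidin donor and nickel chelate acceptor beads (10 ug/mL final) added, 30 min dark.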
# BAZ2B inh: BAZ2B (human) inhibition | AlphaScreen BAZ2B-H3K14Ac peptide displacement | Potency, µM (titrated, usually from 114 µM), inactives show at the highest dose activity change, negative = inhibition, most hits filed as inhibitors | hit rate 4.4% among 360,000 | AID 504333; note: % is set by controls: 0 for no effect and ±100 for the full control effect; nearly all actives have a fitted effect of over 60% in size
# Target sequence (Q9UIF8 whole entry, looked up): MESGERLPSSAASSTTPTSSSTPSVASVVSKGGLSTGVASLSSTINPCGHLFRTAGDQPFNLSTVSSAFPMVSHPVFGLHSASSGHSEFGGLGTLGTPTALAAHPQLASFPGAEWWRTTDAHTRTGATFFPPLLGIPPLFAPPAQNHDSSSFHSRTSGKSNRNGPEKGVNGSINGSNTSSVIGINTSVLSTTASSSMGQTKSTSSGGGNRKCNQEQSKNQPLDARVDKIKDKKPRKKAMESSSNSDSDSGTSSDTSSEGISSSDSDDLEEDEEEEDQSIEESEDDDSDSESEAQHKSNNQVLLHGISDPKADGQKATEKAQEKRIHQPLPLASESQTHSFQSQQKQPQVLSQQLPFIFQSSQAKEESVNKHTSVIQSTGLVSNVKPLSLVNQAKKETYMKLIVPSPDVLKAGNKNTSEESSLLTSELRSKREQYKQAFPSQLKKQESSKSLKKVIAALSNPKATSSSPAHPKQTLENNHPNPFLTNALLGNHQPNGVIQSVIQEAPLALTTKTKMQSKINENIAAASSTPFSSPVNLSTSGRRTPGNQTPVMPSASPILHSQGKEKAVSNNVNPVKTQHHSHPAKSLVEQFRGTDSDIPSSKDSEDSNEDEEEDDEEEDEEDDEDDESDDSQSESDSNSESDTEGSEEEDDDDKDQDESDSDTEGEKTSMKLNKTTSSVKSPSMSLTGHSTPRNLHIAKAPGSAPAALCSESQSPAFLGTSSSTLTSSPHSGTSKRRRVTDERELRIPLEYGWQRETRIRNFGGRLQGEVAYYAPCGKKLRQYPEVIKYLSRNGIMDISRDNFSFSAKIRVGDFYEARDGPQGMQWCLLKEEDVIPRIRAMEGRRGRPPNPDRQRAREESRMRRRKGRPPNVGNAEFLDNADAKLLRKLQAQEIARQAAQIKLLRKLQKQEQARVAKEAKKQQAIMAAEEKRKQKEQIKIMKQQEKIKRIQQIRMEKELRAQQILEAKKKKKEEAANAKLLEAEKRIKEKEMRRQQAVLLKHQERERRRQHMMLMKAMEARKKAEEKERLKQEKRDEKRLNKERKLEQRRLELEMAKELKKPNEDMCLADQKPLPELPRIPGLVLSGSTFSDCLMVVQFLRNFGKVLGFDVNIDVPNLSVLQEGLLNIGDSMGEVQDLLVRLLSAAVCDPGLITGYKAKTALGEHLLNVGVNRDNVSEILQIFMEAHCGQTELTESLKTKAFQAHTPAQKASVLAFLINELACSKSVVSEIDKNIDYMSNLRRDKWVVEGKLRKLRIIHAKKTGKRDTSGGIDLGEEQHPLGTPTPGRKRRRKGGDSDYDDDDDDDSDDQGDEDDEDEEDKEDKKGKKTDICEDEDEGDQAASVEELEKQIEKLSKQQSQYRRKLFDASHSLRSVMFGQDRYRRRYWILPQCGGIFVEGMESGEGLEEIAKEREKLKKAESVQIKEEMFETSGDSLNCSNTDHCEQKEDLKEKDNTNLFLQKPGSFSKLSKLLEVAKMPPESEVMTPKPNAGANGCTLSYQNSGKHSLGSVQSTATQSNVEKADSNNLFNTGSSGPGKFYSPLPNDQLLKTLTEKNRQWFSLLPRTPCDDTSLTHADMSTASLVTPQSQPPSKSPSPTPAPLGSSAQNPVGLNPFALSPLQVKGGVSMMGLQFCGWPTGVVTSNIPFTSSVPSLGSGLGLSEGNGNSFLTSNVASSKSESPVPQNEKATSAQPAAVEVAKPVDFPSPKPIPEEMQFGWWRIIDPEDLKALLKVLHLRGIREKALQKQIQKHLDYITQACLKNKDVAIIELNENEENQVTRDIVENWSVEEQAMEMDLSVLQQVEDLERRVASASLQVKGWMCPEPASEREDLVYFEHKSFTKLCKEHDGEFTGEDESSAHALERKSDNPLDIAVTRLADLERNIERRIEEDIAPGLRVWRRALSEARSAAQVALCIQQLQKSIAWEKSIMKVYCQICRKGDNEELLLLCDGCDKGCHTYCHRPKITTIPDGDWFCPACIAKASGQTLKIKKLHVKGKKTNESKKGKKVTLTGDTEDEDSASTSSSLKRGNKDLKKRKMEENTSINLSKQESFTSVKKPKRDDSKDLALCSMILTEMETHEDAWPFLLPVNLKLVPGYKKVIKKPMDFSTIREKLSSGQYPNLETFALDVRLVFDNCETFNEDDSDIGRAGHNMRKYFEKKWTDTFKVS
#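 Protein-peptide AlphaScreen: BAZ2B 50 nM, b-H3K14Ac 50 nM, 1x PBS pH 7.4 + 0.01% Tween-20. Preincubation 30 min RT; cpd 30 min RT (top 110 uM); beads 20 min RT, light-protected.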
# An asterisk follows results filed as active; u = inconclusive; x = not tested or not shown; ! = not active in a repeat; [ ] = dose if it differs, or a comment. Only some compounds are listed: those with a hit (about 11% of all), similar ones and a draw of the others. Calls come from the whole dose curve; as a rule, active = well fitted inhibition curve with a large enough effect; inconclusive = small, poorly fitted or top-dose-only effect; inactive = no such curve, though single readings can be large or run the other way. Potency is the fitted concentration of half-maximal effect.
SMILES,G9a inh,JMJD2A Tudor inh,HP1b binding inh,L3MBTL1 inh,BAZ2B inh
O=C(N/N=C1\CC2CC=CC12)c1ccccc1Cl (stereo unspecified),-9%,-9%,19%,6%,-20%
Cc1cccc(NC(=O)Cc2nc(-c3c[nH]c(C(=O)N4CCCC4)c3)cs2)c1,56µM*,u,-36%,-13%,u
O=C(Nc1cccc([N+](=O)[O-])c1)c1ccc2nc(N3C(=O)CCC3=O)sc2c1,11µM*,-24%,7%,-2%,u
COc1ccc(NC(=O)C2CCN(S(=O)(=O)c3c(C)noc3/C=C/N(C)C)CC2)cc1,25%,-18%,30%,x,-21%
Cc1ccc(-c2nc(NCc3ccco3)c3ccccc3n2)cc1,u,-32%,-6%,5%,-30%
CC(N=Cc1cccc(O)c1O)c1ccccc1 (stereo unspecified),1.3µM*,45µM*,u,x,50µM*
N#C/C(=C/c1ccc(O)c(O)c1)C(=O)NCc1ccc(Cl)cc1,11µM*,13µM*,28µM*,x,35µM*
CCOCN(C(=O)Cn1cnc2cc(C)c(C)cc21)c1c(C)cccc1CC,1%[59 µM],-24%,24%,x,-16%
CCOC(=O)c1c(C)oc2nc(C)nc(NCc3ccc(F)cc3)c12,-5%[59 µM],16%,44%,x,11%[57.1 µM]
CCn1cc(C(=O)NN)c(=O)c2cc(F)c(N3CCN(C)CC3)cc21,-14%,-25%,7%,x,-19%
Cc1ccccc1OCc1nc2ccccc2c(=O)n1/N=C/c1c[nH]c2ccccc12,-6%,-18%,4%,-13%,0%
Cc1nc2ccccn2c1-c1csc(NCc2ccco2)n1,8.9µM*,-34%[57.1 µM],2%,-14%[11.4 µM],50µM*
CC(C)c1ccccc1NC(=O)CNCCOc1ccccc1F,21%,28µM*,u,x,50µM*
CN1CCC(N(C)S(=O)(=O)c2ccc(NC(=O)COc3ccc([N+](=O)[O-])cc3)cc2)CC1,13µM*,-11%,24%,-14%,u
CC(Sc1nc(N)c2c3c(sc2n1)CSC(C)(C)C3)C(=O)Nc1ccccc1 (stereo unspecified),-20%,11µM*,u,-2%,-7%
O=[N+]([O-])c1cc(Cc2ccccc2)cc(C=Nc2ccc(N3CCOCC3)cc2)c1O,-14%[59 µM],56µM*,u,-13%,40µM*
NC12CC3CC(CC(C3)C1)C2,1.8µM*!,-1%,74%,-5%,7%
CN(C(=O)CC(NC(=O)c1ccccc1Cl)c1ccccc1)c1ccccc1 (stereo unspecified),17%,-19%,17%,x,-16%
O=C(NN=C1CCCCCCC1)C(=O)NC1CCCCC1,-1%[59 µM],-11%,22%,-6%,-1%
COc1cc2c(cc1OC)C(Cc1ccc(O)cc1)N(C)CC2 (stereo unspecified),50µM*,-18%,5%,0%,-3%
COc1ccc(C2=CC(c3ccccc3Cl)n3nc(-c4ccc(C)cc4)nc3N2)cc1 (stereo unspecified),u,u,-11%,x,11µM*
CCOc1ccccc1N1CC(c2nc3ccccc3n2CCOc2ccccc2OC)CC1=O (stereo unspecified),-39%[59 µM],-20%,21%,x,-15%
CCOC(=O)/C(=C/C=C1\Sc2ccccc2N1CC)C(C)=O,u,-33%,7%,-1%,-32%
CCn1c(C(=O)Nc2ccccc2C(=O)OC)cc2sc(Cl)cc21,25%[59 µM],41%,119%,x,8%
Nc1cc(-c2ccc(Br)cc2)nn1S(=O)(=O)c1cccc2nsnc12,u,u,-13%,x,u
SMILES,G9a inh,JMJD2A Tudor inh,HP1b binding inh,L3MBTL1 inh,BAZ2B inh
CCOc1ccc(S(=O)(=O)N2CCN(C(=O)CCOc3ccccc3C)CC2)cc1,13µM*,-2%,26%,-2%,8%
CCOC(=O)C1=C(C)Nc2ccc(C)cc2S1,u,-25%,u,-8%,50µM*
CN(C)c1ccc(NC(=O)C2C3C=CC(C3)C2C(=O)O)cc1 (stereo unspecified),22µM*,u,1%,x,35µM*
O=C1Nc2cc(Cl)cnc2N2CCCC12 (stereo unspecified),8.9µM*,-35%,13%,-10%,-2%
COc1ccc(NC(=O)c2c[nH]c(=O)n(-c3ccc(C)c(C)c3)c2=O)cc1OC,-8%,-16%,41%,-1%,-1%
CN(C)N=C1c2cc(S(=O)(=O)N3CCOCC3)ccc2-c2ccc(S(=O)(=O)N3CCOCC3)cc21,20µM*,u,-22%,-7%,-34%
O=C(Nc1cc(Cl)ccc1O)C1CC(c2ccccc2Cl)=NO1 (stereo unspecified),5%,-27%,6%,-6%,-25%
CCc1cccc(Nc2c([N+](=O)[O-])cc(C(=O)N3CC(=O)Nc4ccccc43)cc2[N+](=O)[O-])c1,25µM*,u,u,u,10µM*
CN1CC(=O)NC1=NC(=O)c1cc(F)c(F)cc1Cl,32µM*,-24%,17%,4%,u
CCn1c(CSc2nccn2C)nc2cc(C(=O)O)ccc21,-38%[12.7 µM],32µM*,20%,-5%,50µM*
COC(=O)C1=C(C)OC(N)=C(C#N)C1c1ccc(OC)c(CSc2ccccn2)c1 (stereo unspecified),16µM*,-20%[57.1 µM],21%,2%,-35%
Cc1ccc2c(c1)cc1c(=O)n(CC(=O)N3CCCCC3)nc(C)n12,6%[59 µM],-13%,22%,x,-7%
CN(C(=O)C1CCCO1)C1CCS(=O)(=O)C1 (stereo unspecified),3%,6%,26%,7%,-3%
CCN(CCCNC(=O)C1CCN(S(=O)(=O)c2c(C)[nH]c(=O)[nH]c2=O)CC1)c1cccc(C)c1,50µM*,-15%,33%,x,-8%
N#Cc1c2c(c(=S)n(-c3ccccc3)c1N)CCCC2,8.9µM*,-21%,1%,-10%,u
Cc1c(NC(=O)c2cn3ccccc3n2)cccc1-n1cnnn1,u,20µM*,14%,-1%,-11%
CC(CCc1ccccc1)NC(=O)Cn1c(=O)nc(-c2ccccc2F)c2cc(Cl)ccc21 (stereo unspecified),5%[12.7 µM],-10%,35%,x,-10%
O=C(NCCS(=O)(=O)NCc1ccccn1)c1ccccc1,61%,2.8µM*,-2%,-8%,4%
CC(C)C1Nc2ccc(C(=O)NC3CCCCC3)cc2NC1=O (stereo unspecified),-6%,0%,40%,x,-11%
Cc1ccc(Cl)cc1N1CCN(C2(c3ccccc3)C(=O)c3ccccc3C2=O)CC1,u,u,-4%,x,u
CCCN(C(=O)Cn1ncc2c1-c1ccccc1OC2)c1cccc(C)c1,-32%[59 µM],-5%,24%,x,-1%
COC(=O)c1c(NC(=O)c2ccco2)sc(C)c1C,u,13%,37%,33%[11.4 µM],1%
COc1cc2[nH]c(=S)n(Cc3ccco3)c(=O)c2cc1OC,3.5µM*,-8%,14%,x,-3%
CCOC(=O)N1CCN(C(=O)CCCCCn2c(=S)[nH]c3ccsc3c2=O)CC1,18µM*,79µM*,34%,x,-13%
